# FMDV antiviral – blocks foot and mouth disease virus. FMDV antiviral cell-based qHTS. 1.2% of 410,000 active. Potency, µM (top dose mostly 57.9 µM), for inactives: top-dose activity change, negative = inhibition, usual class: inhibitors; calls by dose curve; tested in HEK293T cells; further: read-out not given here; potency means the concentration at half of the fitted maximal effect; nearly all actives have a fitted effect of over 45% in size
# Vaccinia mCherry – inhibitors of vaccinia virus infection (mCherry reporter signal) | AID 720579 | Vaccinia virus mCherry reporter infection, fluorescence | 0.63% of 310,000 active | Potency, µM (highest dose often 36.5 µM), without a hit: top-dose activity change, negative = inhibition, most hits filed as inhibitors; calls by dose curve; tested in A549 cells; further: potency means the concentration at half of the fitted maximal effect; nearly all actives have a fitted effect of over 35% in size
# Lassa entry inh – inhibitors of Lassa virus binding or cell entry; Lassa virus pseudotype entry inhibition, cell reporter; Potency, µM (titrated, usually from 37.9 µM), inactives show at the top dose activity change, negative = inhibition, most hits filed as inhibitors; 1.2% of 300,000 active; calls by dose curve; tested in HEK293 cells; further: potency means the concentration at half of the fitted maximal effect; nearly all actives have a fitted effect of over 50% in size
# MARV entry inh – blocks Marburg virus binding to or entry into cells; Marburg virus pseudotyped entry inhibition, cell reporter; 1.8% of 300,000 active; Potency, µM (titrated, usually from 37.8 µM), inactives show top-dose activity change, negative = inhibition, hits mostly inhibitors; calls by dose curve; tested in HEK293 cells; further: potency means the concentration at half of the fitted maximal effect
# HCMV inh – human cytomegalovirus inhibition. HFF cells, HCMV-luciferase reporter, 72 h; stronger effect = lower value. activity change, negative = inhibition, % at 57.5 µM. 4.5% of 410,000 active; in the data active means activity change below about -60%; inconclusive means no clear call, values can overlap the other calls; inactive means above about -39%
#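 Human foreskin fibroblasts infected with luciferase-reporter HCMV at MOI 1 PFU/cell, compounds at two doses. Luciferase measured 72 h post infection; normalized to buffer-only basal and Salinomycin (10uM) controls.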
# VACV Venus inh – vaccinia inhibition (Venus reporter); Vaccinia virus Venus reporter expression, fluorescence; Potency, µM (top dose mostly 36.5 µM), for the others: at the top dose activity change, negative = inhibition, hits mostly inhibitors; 0.46% of 330,000 active; AID 720580; calls by dose curve; tested in A549 cells; further: potency means the concentration at half of the fitted maximal effect; nearly all actives have a fitted effect of over 30% in size
# Active calls of the source: *; i = inactive; ? = inconclusive; / = no result shown; [ ] = another dose, or the depositor's remark. A selection: hits, their analogues and other compounds. The true share with any hit is near 6.5%. On the % scale 0 is the no-effect control and ±100 the full control effect.
SMILES,FMDV antiviral,Vaccinia mCherry,Lassa entry inh,MARV entry inh,HCMV inh,VACV Venus inh
CCOc1cc(-c2nnc(SCC(=O)NCc3ccccc3)nc2-c2ccc(OC)c(OCC)c2)ccc1OC,-7%,?,?,/,-75*,?
CC(=O)c1c(O)c(C)c(O)c2c1OC1=CC(=O)[C@H](C(C)=O)C(=O)[C@]12C,/,/,/,11%,/,/
Cc1cccc2cc(CN(C(=O)c3ccc(N4CCCCC4)cc3)C3CC3)c(N3CCC(O)CC3)nc12,-9%,-21%,/,/,/,-5%
COc1ccc(OCC(=O)Nc2cccc3ncccc23)cc1,?,/,0%,-6%,-26,-16%
CCN1CCN(Cc2ccc(NC(=O)c3cccc(-c4ccc5nc(NC(=O)C6CC6)sc5n4)c3)cc2C(F)(F)F)CC1,/,/,/,/,-99*,/
Cc1ccc(C)c(OCC(O)CN2CCN(CCN3C(=O)c4cccc5cccc(c45)C3=O)CC2)c1 (stereo unspecified),25µM*,?,?,?,-84*,?
Cc1cc(N(C)C)ccc1/C=C/c1ccnc2ccccc12,/,-19%,/,/,/,18%
c1ccc(COc2ccc(Nc3ncnc4nc[nH]c34)cc2)cc1,15%,7.1µM*,/,/,-2,-30%
OC1(C#CCN2CCCC2)CCCCC1,4%,/,/,/,6,/
CC12C=C(/C=C/c3ccc(C(F)(F)F)cc3)C(C)(C1)C(c1ccc(C(F)(F)F)cc1)CC2=O (stereo unspecified),/,/,/,6%[14.2 µM],/,/
CCOC(=O)N1CCc2c(sc3c2c(=O)n(-c2ccc(CC)cc2)c(=O)n3CC(=O)Nc2ccc(C)cc2)C1,-2%,-14%,-22%[46.1 µM],-5%[46.1 µM],?,-21%
COc1cc(-c2nc(-c3ccccc3)c(-c3cc([N+](=O)[O-])ccc3C)[nH]2)cc(OC)c1OC,-25%,/,?,?,-73*,?
COc1ccc(Br)cc1CN(C)CC(=O)Nc1c(Cl)cccc1Cl,-5%,-14%,-15%,-5%,-61*,-12%
COc1cc(CN2CCCC(n3cc(C(=O)N4CCCCC4)nn3)C2)cc(OC)c1 (stereo unspecified),-11%,-26%,/,/,/,-28%
Cc1nc(C)c(C(=O)NN=Cc2ccc(N(CCCl)CCCl)cc2)s1,-15%,i,7.1µM*,?,-28,-25%
Cc1ccc(-n2cnc3c(sc4nc(N5CCOCC5)c5c(c43)CCCC5)c2=O)cc1,?,/,/,/,-35,/
CS(=O)(=O)Nc1cccc(NC(=O)C2Cc3c(-c4cccc(F)c4)ccnc3O2)c1 (stereo unspecified),-1%,8.9µM*,/,/,-78*,10µM*
COC(=O)[C@@]1(C#N)CC(=O)N([C@@H](CO)c2ccccc2)[C@H]1c1ccccc1,/,/,/,/,-6,/
COc1ccc(N2CCN(C(=O)CSc3nnc4n3C(C)(C)Cc3ccccc3-4)CC2)cc1,20µM*,/,-24%,-19%,-64*,/
O=C(NCc1cc(F)cc(F)c1)[C@H]1[C@H](CO)[C@H]2Cn3c(cccc3=O)[C@@H]1N2C(=O)c1ccccn1,/,/,/,/,-10,/
Cc1ccc(-c2ccc(CN3C(C(C)C)C(=O)N(Cc4cn(CC5CCCCC5)nn4)CCS3(=O)=O)cc2)cc1 (stereo unspecified),-22%,-10%,?,/,18,?
CCCc1nc2cccnc2n1C1CCN(C(=O)CC2NC(=O)c3ccccc32)CC1 (stereo unspecified),-14%,-13%,/,/,/,-10%
